# Assay results: PubChem BioAssay (NCATS)
# Results filed as inconclusive are left out. The source made the active and inactive calls. The call rests on the fitted dose curve; in most records, active means well fitted cell-killing curve with a large enough effect; inconclusive means small, poorly fitted or top-dose-only effect, or effect the other way; inactive means no such curve, though single readings can be large or run the other way. Residues, ends and D or L forms follow the SMILES beside them. *: point of attachment. Cbz = O=C(OCc1ccccc1)*
# Assay: Quantitative High-Throughput drug screen in 47 multiple myeloma cell lines against the NCATS MIPE library collection: KMS20_JCRB cell viability assay (AID 1918973); further: nearly all actives have a fitted effect of over 45% in size
# Settings: CellTiter-Glo ATP, 48 h; series mostly up to 45.8 µM
# From the text: PI: Beverly A. Mock Ph.D.
# Laboratory of Cancer Biology and Genetics,
# Center for Cancer Research, National Cancer Institute,
# National Institute of Health, Bethesda, Maryland
# Drug resistance and disease progression are common in multiple myeloma (MM) patients, underscoring the need for new therapeutic combinations. […] We hypothesized that effective combinations would reduce MYC expression and enhance p16 activity. […] These preclinical data identify potentially useful drug combinations for evaluation in drug-resistant MM and reveal potential mechanisms of combined drug sensitivity.
# Described herein is the primary MIPE qHTS used to cherrypick compounds. Validated compounds were then further tested for potential synergistic activiy.
# [1] Peat TJ, Gaikwad SM, Dubois W, Gyabaah-Kessie N, Zhang S, Gorjifard S, Phyo Z, Andres M, Hughitt VK, Simpson RM, Miller MA, Girvin AT, Taylor A, Williams D, D'Antonio N, Zhang Y, Rajagopalan A, Flietner E, Wilson K, Zhang X, Shinn P, Klumpp-Thomas C, McKnight C, Itkin Z, Chen L, Kazandijian D, Zhang J, Michalowski AM, Simmons JK, Keats J, Thomas CJ, Mock BA. Drug combinations identified by high-throughput screening promote cell cycle transition and upregulate Smad pathways in myeloma. Cancer Lett. 2023 Aug 1;568:216284. doi: 10.1016/j.canlet.2023.216284. Epub 2023 Jun 24. PMID: 37356470; PMCID: PMC10408729.
# SEQUENCE No. (e.g., 1, 2, 3, etc.); […] (e.g., Cells, Incubation, Reagent, etc.); VALUE and DESCRIPTION.
# 1; Cells; 5 uL; white, solid bottom 1536-well Greiner assay plate.
# 2; Compounds; 23 nL; Kalypsis pin tool (Wako USA) equipped with a 1536-well pin head to transfer to the assay plates.
# 3; Incubation; 48 hours; 37C incubation.
# 4; Reagent;5uL; CellTiter Glo (Promega).
# 5; Detector; 425V; Luminescence; Viewlux PerkinElmer.
# NOTES (numbers refer to Sequence numbers above)
# 1. The cell-based screening methods employed in this study were like those previously published. Briefly, the corresponding myeloma cell lines were screened in 1,536-well plates with 500 cells, 5-uL per well for inhibition of cell viability (assessed by measuring ATP levels with CellTiterGlo).
# 2. NCATS MIPE 4.0 library of approved and investigational drugs were added using the Kalypsis pin tool. Wells treated with DMSO only for 100% viability and media only wells for 0% viability were used as controls.
# 3. The assay plates were covered and incubated for 48 hours in a 37C, 5% CO2 incubator with controlled humidity.
# 4. After 48 hours, CellTilter-GloTM luminescent substrate mix (Promega) reagent was added to the assay plate and plates we incubated for 5 min at room temperature.
# 5. Signal was measured as median relative luminescence units on a ViewLux (PerkinElmer) multiplate reader.
# [1] Heske CM, Davis MI, Baumgart JT, Wilson K, Gormally MV, Chen L, Zhang X, Ceribelli M, Duveau DY, Guha R, Ferrer M, Arnaldez FI, Ji J, Tran HL, Zhang Y, Mendoza A, Helman LJ, Thomas CJ. Matrix Screen Identifies Synergistic Combination of PARP Inhibitors and Nicotinamide Phosphoribosyltransferase (NAMPT) Inhibitors in Ewing Sarcoma. Clin Cancer Res. 2017 Dec 1;23(23):7301-7311. doi: 10.1158/1078-0432.CCR-17-1121. Epub 2017 Sep 12. PMID: 28899971; PMCID: PMC6636827.
# Potency means the concentration at half of the fitted maximal effect.
row,Compound,Potency
1,CC(=O)SCC(Cc1ccccc1)C(=O)NCC(=O)OCc1ccccc1 (stereo not given),2.35 µM (active)
2,CC(C)C[C@@H](C=O)NC(=O)[C@H](CC(C)C)NC(=O)[C@H](CC(C)C)NC(=O)OCc1ccccc1 (Cbz-Leu-Leu-Leu-aldehyde),0.526 µM (active)
3,O=C(O)c1ccc(Nc2ncc3c(n2)-c2ccc(Cl)cc2C(c2c(F)cccc2F)=NC3)cc1,14.8 µM (active)
4,C[C@H](NCc1ccc2c(c1)nc(NC(=O)c1ccc(-c3cn[nH]c3)s1)n2CCc1ccccc1)C(C)(C)C,0.935 µM (active)
5,C[C@H](CCC(=O)O)[C@H]1CCC2C3C[C@H](O)[C@@H]4C[C@H](O)CC[C@]4(C)C3CC[C@@]21C (stereo not given in full),inactive
6,CC(C)(O)[C@H]1CC[C@@](C)([C@H]2[C@@H](O)C[C@@]3(C)[C@@H]4C[C@H](O[C@@H]5O[C@H](CO)[C@@H](O)[C@H](O)[C@@H]5O)[C@H]5C(C)(C)[C@@H](O[C@@H]6OC[C@@H](O)[C@H](O)[C@@H]6O)CC[C@@]56C[C@@]46CC[C@]23C)O1,inactive
7,Oc1cc(-c2nc(-c3ccccc3)[nH]c2-c2ccncc2)ccc1Cl,8.33 µM (active)
8,CCCc1nc(C(C)(C)O)c(C(=O)O)n1Cc1ccc(-c2ccccc2-c2nn[nH]n2)cc1,inactive
9,C=C1C[C@@]2(O)O[C@@]3(C[C@H]2C(C)C)[C@H](C)CC[C@H]13,inactive
10,CCCCCCCCc1ccc(CCC(N)(CO)CO)cc1,3.72 µM (active)
11,O=C1NCCc2[nH]c(-c3ccncc3)cc21,2.64 µM (active)
12,NC[C@H]1O[C@H](O[C@H]2[C@@H](O)[C@@H](O[C@H]3O[C@H](CO)[C@@H](O)[C@H](N)[C@@H]3O)[C@H](N)C[C@@H]2N)[C@H](N)C[C@H]1O,inactive
13,c1coc(CNc2ncnc3nc[nH]c23)c1,inactive
14,Cn1cnc(=N)c2[nH]cnc21,0.0526 µM (active)
15,Cc1cnc(NC(=O)Nc2cc(Br)c(C)cc2OC[C@@H]2CNCCO2)cn1,5.26 µM (active)
16,Cc1cnc(Nc2ccc(N3CCN(C)CC3)cc2)nc1Nc1cccc(S(=O)(=O)NC(C)(C)C)c1,7.43 µM (active)
17,CC(C)(C)c1nc2c3cc[nH]c(=O)c3c3cc(F)ccc3c2[nH]1,1.32 µM (active)
18,OCc1ccccc1O[C@@H]1O[C@H](CO)[C@H](O)[C@H](O)[C@H]1O,inactive
19,C=C(C)[C@@H]1CC[C@]2(C)CC[C@]3(C)[C@H](CC[C@@H]4[C@@]5(C)CC[C@H](O)C(C)(C)[C@H]5CC[C@]43C)[C@@H]12,inactive
20,C=CC(=O)Nc1cccc(Nc2nc(NC3CCC(N(C)C)CC3)nc3c2ncn3C(C)C)c1 (stereo not given),0.0935 µM (active)

row,Compound,Potency
1,CNC(=O)Nc1ccc(-c2nc(N3CC4CCC(C3)O4)c3cnn(C4CCC5(CC4)OCCO5)c3n2)cc1,0.0105 µM (active)
2,O=C(NNC(=O)c1ccc(CNS(=O)(=O)c2ccc(F)c(Cl)c2)cc1)c1ccccc1,inactive
3,CCCCCCCCCCCCCCCC(=O)OC[C@@H](NC(=O)C(Cl)Cl)[C@H](O)c1ccc([N+](=O)[O-])cc1,inactive
4,COc1cc(O)c2c(c1)C1OC1C[C@H](O)[C@H](O)C(=O)C=CC[C@H](C)OC2=O (stereo not given in full),1.18 µM (active)
5,Cc1ncc(-c2ccnc(Nc3ccc(S(C)(=O)=O)cc3)n2)n1C(C)C,2.35 µM (active)
6,C[N+]1(C)[C@@H]2C[C@@H](OC(=O)C(O)(c3cccs3)c3cccs3)C[C@H]1[C@@H]1O[C@@H]12,inactive
7,CN1CCCN(C(=O)c2cccc(-c3ccc(C=C4C(=O)Nc5ccc(Cl)cc54)o3)c2)CC1,4.69 µM (active)
8,CCc1c(O)cc(O)c(C(=O)c2ccc(OCCN3CCOCC3)c(OC)c2)c1CC(=O)N(CCOC)CCOC,0.526 µM (active)
9,NC(=O)c1cccc(-c2cccc(OC(=O)NC3CCCCC3)c2)c1,inactive
10,CC(=O)[C@]1(O)Cc2c(O)c3c(c(O)c2[C@@H](O[C@H]2C[C@H](N)[C@@H](O)[C@H](C)O2)C1)C(=O)c1ccccc1C3=O,0.105 µM (active)
11,COc1ccc(C(C)=O)c(O)c1,inactive
12,C#CCC(Cc1cnc2nc(N)nc(N)c2n1)c1ccc(C(=O)N[C@@H](CCC(=O)O)C(=O)O)cc1 (stereo not given in full),inactive
13,Cn1c(Nc2ccc(C(F)(F)F)cc2)nc2cc(Oc3ccnc(-c4ncc(C(F)(F)F)[nH]4)c3)ccc21,11.8 µM (active)
14,COC1=C2C[C@@H](C)C[C@H](OC)[C@@H](O)[C@@H](C)C=C(C)[C@H](OC(N)=O)[C@@H](OC)C=CC=C(C)C(=O)NC(=CC1=O)C2=O,0.0418 µM (active)
15,NC(=O)c1ncn([C@@H]2O[C@H](CO)[C@@H](O)[C@@H]2O)c1O,inactive
16,COc1cc(N2CCC(C(N)=O)CC2)ccc1Nc1nc(N)c(Cl)c(Nc2ccccc2S(=O)(=O)C(C)C)n1,0.001 µM (active)
17,O=C1NC(=O)C(=Cc2ccc3nccc(-c4ccncc4)c3c2)S1,0.0935 µM (active)
18,COc1ccc2cc([S+]([O-])Cc3ncc(C)c(OC)c3C)nc2c1,inactive
19,Cc1[nH]c(C=C2C(=O)Nc3ccccc32)c(C)c1CCC(=O)O,11.8 µM (active)
20,COc1cccc2c1C(=O)c1c(O)c3c(c(O)c1C2=O)C[C@@](O)(C(C)=O)C[C@H]3O[C@H]1C[C@H](N)[C@H](O)[C@H](C)O1,0.0526 µM (active)
